According to PubChem BioAssay (EPA / NIEHS):
Where a structure was tested more than once in an assay, its records may differ in their call. Calls of active or inactive are those of the source. How the source made its calls: active means hit-call score of the fitted dose curve at least 0.9, where 1 is the maximum; inactive means score below 0.9.

Read-out: Tumor necrosis factor (Homo sapiens) (UniProt P01375)
Assay: BSK_LPS_TNFa: BioMAP Diversity Plus: LPS Assay for Tumour Necrosis Factor alpha (TNFa) Biomarker Activity (AID 2283085)
Conditions: primary human HUVEC with PBMC; actives raise or lower the signal
Description: BSK_LPS is a cell-based, multiplexed-readout assay that uses umbilical vein endothelium and peripheral blood mononuclear cells, a human vascular primary cell co-culture, with measurements taken at 24 hours after chemical dosing in a 96-well plate.BSK_LPS_TNFa is an assay component measured in the BSK_LPS assay. It measures TNF-a antibody related to regulation of gene expression using ELISA technology.Data from the assay component BSK_LPS_TNFa was analyzed into 1 assay endpoint. This assay endpoint, BSK_LPS_TNFa, was analyzed with bidirectional fitting relative to DMSO as the negative control and baseline of activity. Using a type of binding reporter, gain or loss-of-signal activity can be used to understand changes in the signaling as they relate to the gene TNF. Furthermore, this assay endpoint can be referred to as a primary readout, because this assay has produced multiple assay endpoints where this one serves a signaling function. To generalize the intended target to other relatable targets, this assay endpoint is annotated to the cytokine intended target family, where the subfamily is inflammatory factor.
The levels of cell surface (or secreted, indicated by the prefix "s") biomarker endpoints were measured by ELISA. Overt cytotoxicity to cells in confluent adherent cultures (all systems other than the BT system) was assessed by measuring total protein levels using sulforhodamine B (SRB) staining in parallel cultures at the time of biomarker measurements, indicated as SRB endpoints. For proliferation assays for adherent cell types, individual cell types are cultured at sub-confluence and relative cell numbers quantified by SRB staining at time points optimized for each system (48 h: 3C and CASM3C systems; 72 h: BT and HDF3CGF systems; 96 h: SAg system). SRB was performed by staining cells with 0.1% SRB after fixation with 10% TCA and reading wells at 560 nm.Viability and proliferation of PBMC (T cells) was quantified by Alamar Blue reduction for the SAg and BT systems. For PBMC viability (referred to as PBMC Cytotoxicity within the assay endpoint names), cells were plated (75,000/well in a 96-well plate) and then chemical samples added for 1 h before addition of activators, SEB and TSST-1 (20 ng/mL final concentration each). Cells were incubated for 90 h. Then, Alamar Blue (20 uL/well) (Invitrogen, Cat DAL1100) was added for 6 h, and the plates were read with a fluorescence microplate reader at 546/580 nm (excitation/emission). For PBMC proliferation, cells were plated and activated as above but incubated for only 16 h prior to addition of Alamar Blue. Plates were read after 6 h.

Tumor necrosis factor (Homo sapiens), sequence (P01375 whole entry, looked up): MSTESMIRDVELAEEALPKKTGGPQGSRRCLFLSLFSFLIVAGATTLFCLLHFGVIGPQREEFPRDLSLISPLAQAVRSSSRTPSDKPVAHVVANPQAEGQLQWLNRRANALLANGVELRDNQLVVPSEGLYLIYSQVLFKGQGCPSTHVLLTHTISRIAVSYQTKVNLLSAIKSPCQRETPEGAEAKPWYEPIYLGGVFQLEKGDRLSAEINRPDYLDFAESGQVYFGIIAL

Row | Compound | outcome | AC50
1 | CC(C)(C)C(O)C(Oc1ccc(Cl)cc1)n1cncn1 (stereo not given) | inactive | –
2 | O=S1OCC2C(CO1)C1(Cl)C(Cl)=C(Cl)C2(Cl)C1(Cl)Cl (stereo not given) | – | 32.2 µM (active)
3 | O=C(O)COc1ccc(Cl)cc1Cl | inactive | –
4 | COP(=S)(OC)Oc1ccc(SC)c(C)c1 | inactive | –
5 | CC(C)(C)C(O)/C(=C\c1ccc(Cl)cc1Cl)n1cncn1 (stereo not given) | inactive | –
6 | N#CN | inactive | –
7 | COc1cc(OC)nc(NC(=O)NS(=O)(=O)c2cc(NC=O)ccc2C(=O)N(C)C)n1 | inactive | –
8 | Cc1[nH]c(=O)n(C(C)(C)C)c(=O)c1Cl | inactive | –
9 | [2H]C1([2H])[n+]2ccccc2-c2cccc[n+]2C1([2H])[2H] | inactive | –
10 | CC1(C)C(C=C(Cl)Cl)C1C(=O)OC(C#N)c1ccc(F)c(Oc2ccccc2)c1 (stereo not given) | inactive | –
11 | O=C(O)C(F)(F)C(F)(F)C(F)(F)C(F)(F)C(F)(F)C(F)(F)C(F)(F)F | inactive | 9.76 µM (active)
12 | CC[C@H](C)[C@H]1O[C@]2(C=C[C@@H]1C)C[C@@H]1C[C@@H](C/C=C(\C)[C@@H](O[C@H]3C[C@H](OC)[C@@H](O[C@H]4C[C@H](OC)[C@@H](O)[C@H](C)O4)[C@H](C)O3)[C@@H](C)/C=C/C=C3\CO[C@@H]4[C@H](O)C(C)=C[C@@H](C(=O)O1)[C@]34O)O2 (tested in a mixture with another compound) | – | 10.3 µM (active)
13 | CCC(C)Nc1c([N+](=O)[O-])cc(C(C)(C)C)cc1[N+](=O)[O-] (stereo not given) | inactive | –
14 | O=S(=O)(O)C(F)(F)C(F)(F)C(F)(F)C(F)(F)C(F)(F)C(F)(F)C(F)(F)C(F)(F)F | inactive | 15 µM (active)
15 | CNC(=O)/C=C(\C)OP(=O)(OC)OC | inactive | –
16 | CCCN(CCC)c1c([N+](=O)[O-])cc(C(F)(F)F)cc1[N+](=O)[O-] | inactive | –
17 | COP(=S)(OC)Oc1ccc([N+](=O)[O-])cc1 | inactive | –
18 | CCOCN(C(=O)CCl)c1c(C)cccc1CC | – | 5.13 µM (active)
19 | CNC(=O)Oc1ccccc1OC(C)C | inactive | –

Row | Compound | outcome | AC50
20 | Oc1ccc(Cl)cc1Cc1ccccc1 | – | 32 µM (active) [middle of 7 runs]
21 | ClC1C(Cl)C(Cl)C(Cl)C(Cl)C1Cl (stereo not given) | inactive | 13.3 µM (active)
22 | CCC(C)(NC(=O)c1cc(Cl)c(C)c(Cl)c1)C(=O)CCl (stereo not given) | – | 12.3 µM (active)
23 | Clc1ccccc1-c1nnc(-c2ccccc2Cl)nn1 | inactive | –
24 | CCOC1Oc2ccc(OS(C)(=O)=O)cc2C1(C)C (stereo not given) | inactive | –
25 | O=C(O)CCCOc1ccc(Cl)cc1Cl | inactive | –
26 | COC(=O)c1ccccc1CS(=O)(=O)NC(=O)Nc1nc(OC)cc(OC)n1 | inactive | –
27 | CC(C)OC(=O)Nc1cccc(Cl)c1 | inactive | –
28 | CNC(=O)CSP(=S)(OC)OC | inactive | –
29 | O=C(Nc1ccccc1)Nc1cnns1 | – | 18.4 µM (active)
30 | O=[N+]([O-])/N=C1\NCCN1Cc1ccc(Cl)nc1 | inactive | –
31 | Cc1cc(C)nc(NC(=O)NS(=O)(=O)c2ccccc2C(=O)OC2COC2)n1 | inactive | –
32 | CCC(C)(C)C(=O)OC1=C(c2ccc(Cl)cc2Cl)C(=O)OC12CCCCC2 | – | 32.5 µM (active)
33 | CN1CSC(=S)N(C)C1 | – | 8.45 µM (active)
34 | CCN(CC)C(=O)SCc1ccc(Cl)cc1 | inactive | –
35 | COC(=O)c1ccccc1S(=O)(=O)NC(=O)N(C)c1nc(C)nc(OC)n1 | inactive | –
36 | O=C(NC(=O)c1c(F)cccc1F)Nc1ccc(OC(F)(F)C(F)OC(F)(F)F)c(Cl)c1 (stereo not given) | inactive | –
37 | COC(=O)c1ccccc1S(=O)(=O)NC(=O)Nc1nc(C)nc(OC)n1 | inactive | –
